Laboratory results reported in PubChem BioAssay AID1159580 (chemical genetic matrix, 2015).
Among all 5,500 compounds or so, about 2,000 (36%) were called active. Another 18% or so got no clear call; they are omitted. No stated cut-off is given here; in the data, active means normalized growth mostly below about 0.91 (no sharp cut-off); inconclusive means no clear call, values can overlap the other calls; inactive means mostly above about 0.92. This is one part of the list.

Experiment: chemical genetic growth profiling, strain panel (AID 1159580);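 further: tested at 20 µM; growth read once vehicle control cultures reached saturation at 30 °C; 1 = growth at the plate median or of vehicle wells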
Details: growth OD

Measured: normalized growth

COc1ccc2cc([C@H](C)CO)ccc2c1
inactive: S. cerevisiae deletion strains, locus YJR066W, strain TOR1, stronger effect = lower value 0.935 | S. cerevisiae deletion strains, locus YJR075W, strain HOC1, stronger effect = lower value 0.998 | S. cerevisiae deletion strains, locus YKL009W, strain mrt4, stronger effect = lower value 0.935 | S. cerevisiae deletion strains, locus YKL068W, stronger effect = lower value 0.975 | S. cerevisiae deletion strains, locus YKL085W, strain MDH1 (second series), stronger effect = lower value 0.949 | S. cerevisiae deletion strains, locus YKL085W, strain MDH1, stronger effect = lower value 0.949 | S. cerevisiae deletion strains, locus YKL160W, strain elf1, stronger effect = lower value 1 | S. cerevisiae deletion strains, locus YKL190W, strain CNB1, stronger effect = lower value 0.995 | S. cerevisiae deletion strains, locus YKR001C, strain vps1, stronger effect = lower value 0.97 | S. cerevisiae deletion strains, locus YKR026C, strain gcn3, stronger effect = lower value 1.01 | S. cerevisiae deletion strains, locus YKR091W, strain srl3, stronger effect = lower value 1.01 | S. cerevisiae deletion strains, locus YLL001W, strain dnm1, stronger effect = lower value 1.01 | S. cerevisiae deletion strains, locus YLL026W, stronger effect = lower value 1.01 | S. cerevisiae deletion strains, locus YLL041C, strain sdh2, stronger effect = lower value 1.01 | S. cerevisiae deletion strains, locus YLR027C, strain aat2, stronger effect = lower value 1.01 | S. cerevisiae deletion strains, locus YLR039C, strain RIC1, stronger effect = lower value 0.991 | S. cerevisiae deletion strains, locus YLR058C, strain SHM2, stronger effect = lower value 0.977 | S. cerevisiae deletion strains, locus YLR102C, strain apc9, stronger effect = lower value 0.966 | S. cerevisiae deletion strains, locus YLR113W, strain HOG1, stronger effect = lower value 0.929 | S. cerevisiae deletion strains, locus YLR221C, strain rsa3, stronger effect = lower value 1.01 | S. cerevisiae deletion strains, locus YLR258W, strain gsy2, stronger effect = lower value 1.01 | S. cerevisiae deletion strains, locus YLR262C, strain YPT6 (second series), stronger effect = lower value 1.01 | S. cerevisiae deletion strains, locus YLR262C, strain YPT6, stronger effect = lower value 0.9 | S. cerevisiae deletion strains, locus YLR268W, strain sec22, stronger effect = lower value 1.03 | S. cerevisiae deletion strains, locus YLR320W, strain mms22, stronger effect = lower value 1.02 | S. cerevisiae deletion strains, locus YLR330W, strain CHS5, stronger effect = lower value 0.992 | S. cerevisiae deletion strains, locus YLR342W, strain FKS1 (second series), stronger effect = lower value 0.969 | S. cerevisiae deletion strains, locus YLR342W, strain FKS1, stronger effect = lower value 1.01 | S. cerevisiae deletion strains, locus YLR357W, strain rsc2, stronger effect = lower value 1 | S. cerevisiae deletion strains, locus YLR370C, strain arc18, stronger effect = lower value 1.01 | S. cerevisiae deletion strains, locus YLR371W, strain rom2, stronger effect = lower value 0.918 | S. cerevisiae deletion strains, locus YLR384C, strain iki3, stronger effect = lower value 1.01 | S. cerevisiae deletion strains, locus YLR418C, strain cdc73, stronger effect = lower value 0.968 | S. cerevisiae deletion strains, locus YML016C, strain PPZ1, stronger effect = lower value 0.989 | S. cerevisiae deletion strains, locus YML032C, strain rad52, stronger effect = lower value 0.989 | S. cerevisiae deletion strains, locus YML120C, strain ndi1, stronger effect = lower value 1.01 | S. cerevisiae deletion strains, locus YMR058W, strain fet3, stronger effect = lower value 1.01 | S. cerevisiae deletion strains, locus YMR078C, strain ctf18, stronger effect = lower value 0.969 | S. cerevisiae deletion strains, locus YMR125W, strain sto1, stronger effect = lower value 1.01 | S. cerevisiae deletion strains, locus YMR129W, stronger effect = lower value 1.02 | S. cerevisiae deletion strains, locus YMR205C, strain PFK2, stronger effect = lower value 1.02 | S. cerevisiae deletion strains, locus YMR223W, strain ubp8, stronger effect = lower value 0.964 | S. cerevisiae deletion strains, locus YMR231W, strain pep5, stronger effect = lower value 1.01 | S. cerevisiae deletion strains, locus YMR263W, strain SAP30, stronger effect = lower value 0.985 | S. cerevisiae deletion strains, locus YMR307W, strain GAS1, stronger effect = lower value 1.04 | S. cerevisiae deletion strains, locus YNL067W, strain RPL9B, stronger effect = lower value 0.991 | S. cerevisiae deletion strains, locus YNL071W, strain lat1, stronger effect = lower value 1.01 | S. cerevisiae deletion strains, locus YNL128W, strain TEP1, stronger effect = lower value 0.979 | S. cerevisiae deletion strains, locus YNL153C, strain GIM3, stronger effect = lower value 0.996 | S. cerevisiae deletion strains, locus YNL183C, strain NPR1, stronger effect = lower value 0.917 | S. cerevisiae deletion strains, locus YNL209W, strain ssb2, stronger effect = lower value 1.01 | S. cerevisiae deletion strains, locus YNL233W, strain BNI4, stronger effect = lower value 1.01 | S. cerevisiae deletion strains, locus YNL248C, strain rpa49, stronger effect = lower value 0.968 | S. cerevisiae deletion strains, locus YNL250W, strain rad50, stronger effect = lower value 0.956 | S. cerevisiae deletion strains, locus YNL271C, strain bni1, stronger effect = lower value 0.979 | S. cerevisiae deletion strains, locus YNL298W, strain CLA4, stronger effect = lower value 0.949 | S. cerevisiae deletion strains, locus YNL307C, strain MCK1, stronger effect = lower value 0.97 | S. cerevisiae deletion strains, locus YNL322C, strain KRE1 (second series), stronger effect = lower value 1.01 | S. cerevisiae deletion strains, locus YNL322C, strain KRE1, stronger effect = lower value 0.996 | S. cerevisiae deletion strains, locus YNR049C, strain mso1, stronger effect = lower value 1.01 | S. cerevisiae deletion strains, locus YNR052C, strain pop2, stronger effect = lower value 0.975 | S. cerevisiae deletion strains, locus YOL006C, strain TOP1, stronger effect = lower value 0.91 | S. cerevisiae deletion strains, locus YOL012C, strain htz1 1.3 | S. cerevisiae deletion strains, locus YOL147C, strain pex11, stronger effect = lower value 0.941 | S. cerevisiae deletion strains, locus YOR001W, strain rrp6, stronger effect = lower value 1.02 | S. cerevisiae deletion strains, locus YOR061W, strain CKA2, stronger effect = lower value 0.968 | S. cerevisiae deletion strains, locus YOR069W, strain VPS5, stronger effect = lower value 0.988 | S. cerevisiae deletion strains, locus YOR070C, strain gyp1, stronger effect = lower value 1.01 | S. cerevisiae deletion strains, locus YOR080W, strain dia2, stronger effect = lower value 1.01 | S. cerevisiae deletion strains, locus YOR083W, strain WHI5, stronger effect = lower value 1.01 | S. cerevisiae deletion strains, locus YOR106W, strain vam3, stronger effect = lower value 1 | S. cerevisiae deletion strains, locus YOR136W, strain idh2, stronger effect = lower value 0.977 | S. cerevisiae deletion strains, locus YOR144C, strain elg1, stronger effect = lower value 0.978 | S. cerevisiae deletion strains, locus YOR184W, strain ser1, stronger effect = lower value 0.95 | S. cerevisiae deletion strains, locus YOR231W, strain MKK1, stronger effect = lower value 0.937 | S. cerevisiae deletion strains, locus YOR265W, strain rbl2, stronger effect = lower value 1.01 | S. cerevisiae deletion strains, locus YOR270C, strain vph1, stronger effect = lower value 0.997 | S. cerevisiae deletion strains, locus YOR290C, strain snf2, stronger effect = lower value 0.998 | S. cerevisiae deletion strains, locus YOR316C, strain cot1, stronger effect = lower value 0.976 | S. cerevisiae deletion strains, locus YPL051W, strain arl3, stronger effect = lower value 1.01 | S. cerevisiae deletion strains, locus YPL055C, strain LGE1, stronger effect = lower value 0.98 | S. cerevisiae deletion strains, locus YPL078C, strain atp4, stronger effect = lower value 1.01 | S. cerevisiae deletion strains, locus YPL106C, strain sse1, stronger effect = lower value 1.04 | S. cerevisiae deletion strains, locus YPL240C, strain hsp82, stronger effect = lower value 1.01 | S. cerevisiae deletion strains, locus YPL241C, strain CIN2, stronger effect = lower value 0.985 | S. cerevisiae deletion strains, locus YPL256C, strain CLN2, stronger effect = lower value 0.924 | S. cerevisiae deletion strains, locus YPR119W, strain clb2, stronger effect = lower value 0.971 | S. cerevisiae deletion strains, locus YPR141C, strain kar3, stronger effect = lower value 0.959 | S. cerevisiae deletion strains, locus YPR163C, strain tif3, stronger effect = lower value 0.978 | S. cerevisiae deletion strains, locus YPR167C, strain met16, stronger effect = lower value 0.977 | S. cerevisiae deletion strains, strain wtn01, stronger effect = lower value 0.968 | S. cerevisiae strains, strain wild type, stronger effect = lower value 0.979
